Activity calls are given as the source filed them.

Test [1] in a line: E. coli DRC41 culture turbidity changes, primary screen, E. coli filamentation inducer project, strain DRC41, OD650, 48 h (AID 1152).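 Further: E. coli MC1000 strain DRC41 lacking acrAB efflux pump and sulA.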 The settings on record: E. coli DRC41 (acrAB sulA), higher = more signal, called active from +8 up or from −8 down.
Test [2] is described as follows: small-molecule binders of probe aLefty1, primary screen, biochemical, small-molecule microarray, 635/667 nm fluorescence (AID 1153).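 Further: score merges spot fluorescence with signal-to-noise ratio from the scanned slide images.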 The settings on record: higher = more signal.
Test [3] can be described thus: PSAC antagonists in infected red cells, primary screen, cell-based, P. falciparum Indochina, OD700, 1 h (AID 1154). The settings on record: P. falciparum Indochina infected RBC osmotic lysis, higher = more signal, called active from +8 up or from −8 down.
Test [4] in a line: PSAC antagonists in infected red cells, primary screen, cell-based, P. falciparum Indochina, OD700, 2 h (AID 1155).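 Further: lysis reports solute entry through the parasite surface anion channel PSAC; channel blockers reduce lysis of infected cells.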 The settings on record: P. falciparum Indochina infected erythrocytes, osmotic lysis OD700; higher = more signal, called active from +8 up or from −8 down.
Test [5] is described as follows: osmotic lysis modulators in infected erythrocytes, primary screen, PSAC antagonist project, cell-based, P. falciparum Indochina, OD700, 3 h (AID 1156). To be noted: higher = more signal, called active from +8 up or from −8 down.
A short description of test [6]: PSAC antagonists in infected red cells, primary screen, cell-based, P. falciparum Indochina, OD700, 18 h (AID 1157). To be noted: P. falciparum Indochina infected erythrocytes, osmotic lysis OD700, 18 h; higher = more signal, called active from +8 up or from −8 down.
Test [7] can be described thus: modulators of S6 phosphorylation in cells, primary screen, cell-based, A549, cytoblot, luminescence, serum-stimulated (AID 1158).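 Further: serum-stimulated A549 lung adenocarcinoma cells; signal is phosphorylated S6 detected by cytoblot immunostaining with HRP secondary.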 The settings on record: A549 phospho-S6 cytoblot, 5 h, higher = more signal.
Test [8] addresses NADPH oxidase 2 (Homo sapiens) (UniProt P04839). The experiment in a line: NOX2-dependent H2O2 signal modulators, primary screen, NOX inhibitor project, cell-based, HEK293-NOX2, PMA-stimulated, Amplex Red fluorescence (AID 1159). Further: test concentration not given here. To be noted: 45 min, higher = more signal, called active from +8 up or from −8 down.
For test [9], the target named is NADPH oxidase 4 (Homo sapiens) (UniProt Q9NPH5). Briefly: NOX4-dependent H2O2 signal modulators, primary screen, NOX inhibitor project, cell-based, HEK293-NOX4, tetracycline-induced, Amplex Red fluorescence (AID 1160). To be noted: 45 min, higher = more signal, called active from +8 up or from −8 down.
Test [10] concerns the target NADPH oxidase 5 (Homo sapiens) (UniProt Q96PH1). The experiment in a line: NOX5-dependent H2O2 signal modulators, primary screen, NOX inhibitor project, cell-based, HEK293-NOX5, Amplex Red fluorescence (AID 1161). To be noted: HEK293-NOX5, ionomycin, 45 min, higher = more signal.
Test [11] in a line: A549 cell viability effects, profiling panel, calcein-AM fluorescence, 48 h, basal (AID 1162). Further: test concentration not given here. The settings on record: higher = more signal.
A short description of test [12]: adipocyte viability effects, profiling panel, cell-based, 3T3-L1 adipocytes, calcein-AM fluorescence, 48 h, basal (AID 1163). Further: test concentration not given here. The settings on record: 3T3-L1 adipocytes viability, higher = more signal.
A short description of test [13]: HepG2 cell viability effects, profiling panel, calcein-AM fluorescence, 48 h, basal (AID 1164). Further: test concentration not given here. To be noted: higher = more signal.
Test [14] can be described thus: MM1S cell viability effects, profiling panel, calcein-AM fluorescence, 48 h, basal (AID 1165).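 Further: viability of MM1S multiple myeloma cells under basal unstimulated conditions; test concentration not given here.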 The settings on record: higher = more signal.
Test [15] is described as follows: basal RPMI8226 viability, no added stimulus, profiling panel, cell-based, calcein-AM fluorescence, 48 h, PK04 Diversity Set (AID 1166).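 Further: cells grown under basal conditions without added stimulus; test concentration not given here.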 The settings on record: RPMI8226 myeloma viability, higher = more signal.
Test [16] is described as follows: basal HepG2 mitochondrial membrane potential changes, profiling panel, cell-based, JC-1 fluorescence, 24 h, 100 nL compound (AID 1167). Further: test concentration not given here. To be noted: higher = more signal.
Test [17] is described as follows: basal 3T3-L1 adipocyte mitochondrial potential changes, profiling panel, cell-based, JC-1 fluorescence, 3T3-L1 adipocytes, 24 h, 100 nL compound (AID 1168). Further: test concentration not given here. The settings on record: JC-1 mitochondrial fluorescence, higher = more signal, called active from +8 up or from −8 down.
Test [18] in a line: basal RPMI8226 mitochondrial membrane potential changes, profiling panel, cell-based, JC-1 fluorescence, 24 h, 100 nL compound (AID 1169). Further: test concentration not given here. The settings on record: RPMI8226 myeloma, JC-1 mitochondrial potential fluorescence, higher = more signal.
A short description of test [19]: basal MM1S mitochondrial membrane potential changes, profiling panel, cell-based, JC-1 fluorescence, 24 h, 100 nL compound (AID 1170). Further: test concentration not given here. To be noted: higher = more signal.
Test [20] can be described thus: A549 lung cancer cell viability effects, profiling panel, resazurin fluorescence, 24 h, PK04 Diversity Set (AID 1171). Further: test concentration not given here. To be noted: higher = more signal, called active from +8 up or from −8 down. In general terms: Alamar Blue is a resazurin reagent that responds to reducing activity.

Sequence of NADPH oxidase 4 (Homo sapiens) (Q9NPH5 whole entry, looked up): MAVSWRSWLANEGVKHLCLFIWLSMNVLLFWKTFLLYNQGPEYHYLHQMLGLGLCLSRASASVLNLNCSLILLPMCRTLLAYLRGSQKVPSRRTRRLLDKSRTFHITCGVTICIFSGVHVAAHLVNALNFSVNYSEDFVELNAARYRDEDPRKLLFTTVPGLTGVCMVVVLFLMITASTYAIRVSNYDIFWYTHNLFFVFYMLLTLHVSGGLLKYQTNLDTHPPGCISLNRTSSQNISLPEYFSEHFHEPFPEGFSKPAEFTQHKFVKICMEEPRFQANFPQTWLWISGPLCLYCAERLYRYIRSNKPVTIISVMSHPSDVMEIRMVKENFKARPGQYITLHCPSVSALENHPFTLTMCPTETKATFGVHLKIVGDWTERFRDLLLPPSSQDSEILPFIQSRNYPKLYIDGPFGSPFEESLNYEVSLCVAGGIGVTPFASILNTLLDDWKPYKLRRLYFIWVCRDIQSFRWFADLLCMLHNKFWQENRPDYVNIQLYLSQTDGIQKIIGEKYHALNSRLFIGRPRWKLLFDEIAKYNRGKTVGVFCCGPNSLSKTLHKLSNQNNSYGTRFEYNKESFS
Sequence of NADPH oxidase 5 (Homo sapiens) (Q96PH1 whole entry, looked up): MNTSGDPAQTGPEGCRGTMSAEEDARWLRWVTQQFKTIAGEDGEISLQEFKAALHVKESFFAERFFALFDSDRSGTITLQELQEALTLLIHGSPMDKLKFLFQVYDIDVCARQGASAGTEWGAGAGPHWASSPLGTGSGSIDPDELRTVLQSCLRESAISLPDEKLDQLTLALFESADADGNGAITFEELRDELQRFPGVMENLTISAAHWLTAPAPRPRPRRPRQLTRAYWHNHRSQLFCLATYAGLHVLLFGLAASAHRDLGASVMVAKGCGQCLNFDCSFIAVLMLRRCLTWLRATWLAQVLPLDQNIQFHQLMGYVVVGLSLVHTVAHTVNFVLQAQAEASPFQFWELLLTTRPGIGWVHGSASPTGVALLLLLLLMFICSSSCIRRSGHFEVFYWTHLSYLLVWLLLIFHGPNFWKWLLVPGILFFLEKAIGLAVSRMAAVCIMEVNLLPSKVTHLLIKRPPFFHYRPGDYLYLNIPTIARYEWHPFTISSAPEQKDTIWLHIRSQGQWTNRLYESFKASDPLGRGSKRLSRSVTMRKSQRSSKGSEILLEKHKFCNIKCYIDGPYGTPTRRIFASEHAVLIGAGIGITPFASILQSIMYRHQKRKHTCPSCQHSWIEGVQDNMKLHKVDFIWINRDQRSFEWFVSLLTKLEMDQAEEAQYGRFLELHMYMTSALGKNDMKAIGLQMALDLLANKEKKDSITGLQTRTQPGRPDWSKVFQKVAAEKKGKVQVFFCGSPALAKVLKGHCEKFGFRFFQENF
Sequence of NADPH oxidase 2 (Homo sapiens) (P04839 whole entry, looked up): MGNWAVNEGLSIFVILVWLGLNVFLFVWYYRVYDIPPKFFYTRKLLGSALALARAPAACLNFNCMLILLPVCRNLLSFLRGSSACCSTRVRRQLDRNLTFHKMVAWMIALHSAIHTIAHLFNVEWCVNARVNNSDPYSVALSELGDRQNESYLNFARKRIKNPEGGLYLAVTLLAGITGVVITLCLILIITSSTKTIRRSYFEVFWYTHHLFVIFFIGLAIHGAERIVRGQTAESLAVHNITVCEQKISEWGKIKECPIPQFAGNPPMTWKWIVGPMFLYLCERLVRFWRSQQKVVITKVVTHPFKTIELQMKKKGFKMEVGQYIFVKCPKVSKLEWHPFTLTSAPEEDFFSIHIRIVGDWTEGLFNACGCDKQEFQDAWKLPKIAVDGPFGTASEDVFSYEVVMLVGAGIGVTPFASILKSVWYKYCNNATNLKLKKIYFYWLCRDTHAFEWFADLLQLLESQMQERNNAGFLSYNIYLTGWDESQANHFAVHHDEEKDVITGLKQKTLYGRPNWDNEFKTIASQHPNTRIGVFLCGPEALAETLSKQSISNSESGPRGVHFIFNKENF

For `[N-]=[N+]=NCc1ccccc1C[C@]1(C(N)=O)N=C(c2ccc(OCCCO)cc2)O[C@H]1c1ccccc1N=[N+]=[N-]`, the z-score was 0.125 (inactive) in test [1]; 34.1 (active) in [3]; 32.7 (active) in test [4]; 2.52 (inactive) in test [5]; 3.39 (inactive) in [6]; -0.59 in test [7]. Further, the z-score was -3.15 (inactive) in test [8]; -0.457 (inactive) in test [9]; -2.02 in test [10]; -0.169 in test [11]; 0.0873 in test [12]; -0.153 in test [13]. For the same compound, the z-score in test [14] is -2.05; in test [15] it was -1.55; in [16], -0.727; in test [17], -1.38 (inactive); in [18] it was -1.04; in test [19] it was -0.649. In addition, the z-score in test [20] is -0.38 (inactive). In test [2], this compound returned a composite z-score of 0.588.

Consider `CCCCCN1CC=CC23O[C@@H]4C=CCCOC(=O)C4[C@H]2C(=O)N(CCCO)[C@@H]3C1=O` (stereo not given in full), for which the z-score was 2.03 (inactive) in test [1]; -0.235 (inactive) in test [3]; -1.49 (inactive) in test [4]; 1.17 (inactive) in [5]; -1.02 (inactive) in test [6]; 0.655 in [7]. Further, the z-score was -1.16 (inactive) in test [8]; -1.08 (inactive) in [9]; -0.705 in test [10]; -0.55 in test [11]; 0.133 in test [12]; -0.904 in test [13]. For the same compound, the z-score is 0.0357 in test [14]; -0.0158 in test [15]; -0.639 in test [16]; -0.361 (inactive) in test [17]; -0.606 in test [18]; 0.00824 in [19]. The z-score in test [20] is -0.0645 (inactive). The composite z-score in [2] is -0.151.

Regarding `C/C=C/[C@H](CCn1cc([C@H](O)c2ccccc2)nn1)[Si](C)(C)c1ccc(OC)cc1`, the z-score in test [1] was -0.356 (inactive); in test [3], 5.6 (inactive); in test [4], 0.755 (inactive); in [5], 0.39 (inactive); in [6], 0.13 (inactive); in test [7], 0.293. Also, the z-score is 0.576 (inactive) in test [8]; -0.0887 (inactive) in test [9]; -2.11 in [10]; -0.0186 in test [11]; -0.358 in test [12]; -0.689 in test [13]. Besides, the z-score is -1.58 in [14]; -1.43 in test [15]; -1.4 in [16]; 0.644 (inactive) in test [17]; -0.569 in test [18]; -0.629 in test [19]. Besides, in test [20], the z-score is 0.22 (inactive). This compound returned a composite z-score in [2] of 0.0038.

For `O=C1OCC=C[C@H]2OC34C=CCN(c5ccc(Cl)cc5)C(=O)[C@H]3N(CCCO)C(=O)[C@@H]4[C@@H]12` (stereo not given in full), the z-score in test [1] was 0.657 (inactive); in test [3], 0.204 (inactive); in test [4] it was -0.531 (inactive); in test [5] it was -0.172 (inactive); in test [6], -1.41 (inactive); in test [7], 0.808. Moreover, the z-score in [8] was 0.846 (inactive); in test [9], -0.895 (inactive); in test [10], 2.6; in test [11], -0.0108; in test [12] it was 1.46; in test [13], -0.722. In addition, the z-score was 0.237 in test [14]; -0.802 in test [15]; -0.545 in [16]; 0.978 (inactive) in test [17]; -0.454 in test [18]; 0.856 in test [19]. For the same compound, in [20], the z-score was -0.875 (inactive). Also, the composite z-score in test [2] is -0.128.

In the case of `CC(=O)NCCCC[C@@H]1NC(=O)[C@@H]2C[C@H](C(=O)NCc3ccc(F)cc3)[C@H](c3ccc(O)cc3)N2C1=O`, the z-score in [1] is 0.921 (inactive); in [3], 1.63 (inactive); in test [4] it was 0.549 (inactive); in [5], -1.64 (inactive); in test [6], 0.277 (inactive); in test [7], -0.0125. The z-score in [8] is 0.647 (inactive); in [9] it was 0.059 (inactive); in [10], 1.37; in test [11], -0.484; in test [12], 0.347; in [13] it was -0.797. The z-score in test [14] is -1.18; in test [15], -0.556; in test [16] it was 1.28; in [17] it was 0.58 (inactive); in test [18], 0.0286; in [19] it was 0.28. Further, in test [20], the z-score was 0.361 (inactive). In test [2], the composite z-score was -0.0601.

As to `CS(=O)(=O)CCOC(=O)C1=CC(c2ccc(CO)cc2)=CC(c2cccs2)N(Cc2cccc(OC(F)(F)F)c2)C=C1C(=O)OCCS(C)(=O)=O` (stereo not given), the z-score in test [1] is -2.86 (inactive); in [3], 14.8 (active); in [4] it was 4.37 (inactive); in [5], 0.869 (inactive); in [6], 1.95 (inactive); in test [7], 0.158. Also, the z-score is -2.07 (inactive) in [8]; -1.09 (inactive) in test [9]; -2.37 in [10]; 0.0527 in [11]; 0.171 in [12]; -1.31 in test [13]. Besides, the z-score is -3.31 in test [14]; -3.27 in [15]; -2.84 in [16]; 0.384 (inactive) in test [17]; -0.722 in [18]; -1.28 in test [19]. Besides, the z-score in test [20] is -0.481 (inactive). This compound came in with a composite z-score in test [2] of 0.0575.

As to `C=C(C(=O)CC[C@@H](OC(=O)c1cccnc1)c1ccc(OCCO)cc1)C(C)C`, the z-score is -1.07 (inactive) in test [1]; 3.66 (inactive) in [3]; 2.48 (inactive) in test [4]; -6.06 (inactive) in [5]; 0.822 (inactive) in test [6]; -0.917 in test [7]. Moreover, the z-score in test [8] was -4.23 (inactive); in [9], -1.19 (inactive); in test [10], -1.6; in test [11] it was -1.9; in test [12], -1.63; in [13] it was -3.17. Moreover, the z-score in test [14] was -3.39; in [15], -1.9; in test [16], -0.959; in [17], -0.0274 (inactive); in test [18] it was -0.304; in [19] it was -1.41. In addition, in [20], the z-score is -1.34 (inactive). In test [2], this compound came in with a composite z-score of 0.0043.

Take `CC(C)C(=C=CC[C@H](O)c1ccccc1OCCO)CCO`: the z-score in test [1] was -0.42 (inactive); in test [3], 2.08 (inactive); in test [4], -0.0743 (inactive); in [5], -0.163 (inactive); in test [6] it was 0.013 (inactive); in [7], -0.2. In addition, the z-score is -0.353 (inactive) in [8]; 0.323 (inactive) in test [9]; -0.738 in test [10]; -0.417 in test [11]; -1.06 in test [12]; -0.07 in [13]. The z-score in [14] is -0.256; in test [15], -1.56; in test [16], -0.926; in test [17], -0.318 (inactive); in test [18] it was -0.424; in test [19], -0.305. Further, the z-score in test [20] was -0.245 (inactive). Besides, the composite z-score in test [2] was -0.0576.

Regarding `COc1c(C)cc(-c2cc3c(c(-c4ccccc4)n2)[Si](C(C)C)(C(C)C)O[C@H]3c2ccccc2)cc1C`, the z-score was -1.11 (inactive) in test [1]; 0.481 (inactive) in test [3]; -0.129 (inactive) in test [4]; -0.561 (inactive) in test [5]; 0.284 (inactive) in [6]; 0.291 in test [7]. Besides, the z-score is -1.36 (inactive) in [8]; 0.788 (inactive) in test [9]; -0.334 in test [10]; -0.77 in test [11]; -0.11 in [12]; -0.0094 in test [13]. In addition, the z-score in test [14] was -0.521; in test [15] it was -1.98; in test [16] it was -1.21; in [17] it was -1 (inactive); in test [18], -0.016; in [19], -0.198. Further, the z-score in test [20] was -0.0824 (inactive). The compound also returned a composite z-score in test [2] of 0.176.

(Values after PubChem BioAssay.)
